Screening results from PubChem BioAssay.
Rows were chosen to be rich in hits. Some 2.4% of all compounds tested hit in one or more screens of this group.
D2 ag-1 – activates the human D2 dopamine receptor | P14416 | DiscoveRx PathHunter D2 beta-arrestin, luminescence, 90 min; 100% = 57 uM dopamine signal | activation, % (test concentration not listed) | hit rate 0.084% among 360,000; in the data active = activation above about 40%; inconclusive = between about 15% and that limit
Target sequence (P14416 whole entry, looked up): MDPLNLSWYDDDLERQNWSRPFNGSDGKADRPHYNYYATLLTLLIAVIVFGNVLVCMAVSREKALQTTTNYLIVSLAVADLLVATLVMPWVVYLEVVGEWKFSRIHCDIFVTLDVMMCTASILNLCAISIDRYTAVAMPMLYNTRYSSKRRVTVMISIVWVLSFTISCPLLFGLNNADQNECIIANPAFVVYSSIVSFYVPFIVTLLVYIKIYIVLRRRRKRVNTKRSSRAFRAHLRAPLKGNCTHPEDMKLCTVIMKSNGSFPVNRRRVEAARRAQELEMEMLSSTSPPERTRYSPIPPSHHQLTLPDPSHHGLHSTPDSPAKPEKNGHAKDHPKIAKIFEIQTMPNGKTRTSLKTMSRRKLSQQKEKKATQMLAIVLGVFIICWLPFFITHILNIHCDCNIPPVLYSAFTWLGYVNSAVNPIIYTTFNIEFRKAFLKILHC
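DiscoveRx PathHunter D2 beta-arrestin cells (2,100/well) attached overnight, then compound-stimulated 90 min at 37 C in HBSS/10 mM HEPES/0.1% Tween-20 buffer; beta-galactosidase complementation read by luminescence after 1 h at ambient temperature. Dopamine 57 uM final (EC100) as control.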
D2 PAM-1 – potentiates the human D2 dopamine receptor allosterically; potentiation, % (test concentration not listed); hit rate 0.23% among 360,000; DiscoveRx D2 beta-arrestin cells, luminescence, 90 min; 100% = 57 uM dopamine signal; in the data active = potentiation above about 50%; inconclusive = mostly about 30% to 49%
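PathHunter D2 cells, attached overnight at 37 deg C, received compound in DMSO plus dopamine at EC20 (50 nM final) for 90 min at 37 deg C. Beta-arrestin recruitment was read as luminescence after 1 h with detection reagent at ambient temperature.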
D2 antag – antagonizes the human D2 dopamine receptor; P14416; HEK293 TREx D2 cells, calcium flux, dopamine EC80; inhibition, % at 10 µM; hit rate 2% among 340,000; in the data active = inhibition above about 30%; inactive = below that, where a call was filed; also: 0% is about no effect
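Tetracycline-induced HEK293 TREx cells expressing D2 receptor forced-coupled to calcium signalling, loaded with no-wash calcium dye. Compounds added and calcium flux read 180 s, then dopamine added at EC80 and read a further 180 s.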
D2 ag-2 – D2 dopamine receptor (human) agonism | hit rate 0.53% among 340,000 | HEK293 T-REx D2 cells, calcium flux agonist mode | AID 485358 | P14416 | activation, % at 2 µM;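 active = activation over 3 SD above normal in the single-dose calcium agonist read, cut at about 30% in these data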; also: 0% is about no effect
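Agonism is scored from calcium flux in a force-coupled, inducible HEK293 cell line expressing D2, read kinetically for 180 s after compound addition against dopamine controls.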
D2 PAM-2 – positively modulates the human D2 dopamine receptor allosterically | P14416 | HEK293 T-REx D2, calcium flux, EC20 dopamine potentiation | potentiation, % at 10 µM | hit rate 0.34% among 340,000;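 active = potentiation over 3 SD above the plate norm, cut at about 30% in these data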; also: 0% is about no effect
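Potentiation of an EC20 dopamine calcium response is measured in a force-coupled, tetracycline-inducible Hek293 Trex D2 line. Compound-only kinetic reads over 180 s flag agonists before dopamine addition.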
* hit, by the source's call; ? = inconclusive; . = no result given; ! = a repeat was not active.

SMILES	D2 ag-1	D2 PAM-1	D2 antag	D2 ag-2	D2 PAM-2
CCn1c(C)nc2cc(C(=O)N/N=C/c3ccc(O)c(O)c3O)ccc21	0.5	15.6	-5.6	31.8*	-6.9
CCc1ccc(NC(=O)c2ccc3ncsc3c2)cc1	.	.	-7.1	0.0	-12.3
CCc1ccc(-n2nc3cc(C)c(NC(=O)c4cc(Cl)ccc4OC)cc3n2)cc1	.	.	.	0.1	0.5
COc1cc(OC)c(N(C)C(=O)c2nn(C)c3c2CSc2ccccc2-3)cc1Cl	.	.	.	3.9	-2.8
COc1cccc(Nc2nc3ccc(C)cc3nc2-n2nc(C)cc2C)c1	.	.	.	0.6	6.4
COc1ccc(S(=O)(=O)N2CCN(C(=O)[C@@H]3CCC(=O)N3C3OC(=O)c4ccccc43)CC2)cc1 (stereo partly specified)	-2.4	-3.0	51.5*	-0.2	-3.7
CC(CCc1ccccc1)NCC(O)COc1ccccc1 (stereo unspecified)	5.0	-8.7	55.4*	34.8*	-30.1
O=C1CCCc2c1cc(C(=O)O)c(=O)n2-c1ccccc1	-1.9	3.3	6.6	-0.3	-3.7
CCN(CC)c1ncnc2c1cnn2-c1cc(Cl)ccc1C	.	.	.	0.8	19.1
COc1cccc(NC(=O)CSc2nc(=O)[nH]c3c2CCCC3)c1	.	.	.	0.7	3.7
CC1CCC/C(=N/Nc2ccc([N+](=O)[O-])cc2[N+](=O)[O-])C1 (stereo unspecified)	7.3	74.4*	-6.7	1.4	-0.6
O=C(COC(=O)c1ccc(F)c(S(=O)(=O)N2CCOCC2)c1)c1ccc(Cl)cc1	0.7	-1.9	2.3	-0.1	1.8
COc1ccc(NC(=O)c2nc(SCc3ccccc3F)ncc2Cl)cc1	.	.	.	0.2	2.0
CCCCN(CC)CCCNC(=O)Nc1sc2nc3n(c(=O)c2c1C)CCC(C)CC3 (stereo unspecified)	.	.	.	-0.5	2.9
C=CCc1cccc(/C=N/NC(=O)C[n+]2ccccc2)c1O	10.2	-12.3	52.7*	0.0	-20.4
Cc1ccc(C(=O)O/N=C2\CCSc3ccc(C)cc32)cc1	-3.3	0.1	-4.5	-0.2	-0.3
COc1ccc(C2CNC(=O)C2)cc1OC1CCCC1 (stereo unspecified)	-3.7	-1.8	71.2*!	70.3*!	-4.4
O=C(O)CCSc1nc(C(F)(F)F)cc(=O)n1-c1ccccc1	-2.3	-8.7	32.7*	0.5	6.9
COc1cc(F)c(C2=CC(=O)C[C@H](c3ccc(Cl)cc3)C2)cc1F	-5.1	-11.1	34.8*	0.5	-6.7
COc1ccccc1OCCCn1c(=O)oc2ccccc21	-9.8	-5.0	34.1*	0.4	-11.2
CC1=C(C(=O)Nc2cccnc2)C(c2ccccc2)n2nc(SCc3ccccc3)nc2N1 (stereo unspecified)	.	.	.	-0.3	.
Cc1ccc(CN2CCC(c3cc(-c4cccs4)n[nH]3)CC2)cc1	1.3	-18.1	69.9*	1.1	-21.0
N/C(=N\OC(=O)c1ccc(Cl)cc1)c1cccnc1	?	26.6	8.4	0.3	-10.4
O=C(CN1C(=O)COc2ccc(S(=O)(=O)N3CCOCC3)cc21)N1CCN(c2ccccc2)CC1	.	.	.	-1.1	-4.0
CC12CCC(=O)N1c1ccccc1C(=O)N2c1ccccc1 (stereo unspecified)	1.1	-16.2	-21.2	0.8	34.5*
SMILES	D2 ag-1	D2 PAM-1	D2 antag	D2 ag-2	D2 PAM-2
CC(C)C(=O)NCCSc1c[nH]c2ccccc12	-1.3	-3.0	31.1*	0.3	6.7
Cc1ccc(C)c(-c2nc3cc(N)ccc3o2)c1	-6.0	-17.2	-7.2	0.7	32.8*
CCOc1ccc(C(=O)NCc2nc(-c3ccc(Cl)cc3)no2)cc1OCC	.	.	.	0.0	-2.6
COc1ccccc1N1CCN(S(=O)(=O)c2c(C)[nH]c(C)c2C(=O)N2CCCC2)CC1	-2.0	-10.0	30.7*	0.2	27.4
O=C(NCC(c1ccc2c(c1)OCO2)N1CCOCC1)C(=O)Nc1ccc(Cl)cc1 (stereo unspecified)	.	.	.	1.3	12.1
O=c1cc(-c2ccc(F)cc2)nc(SCc2nc(-c3cccc(C(F)(F)F)c3)no2)[nH]1	.	.	.	0.5	11.3
